Screening results (PubChem)
Gli-Sufu antag = Gli-Sufu pathway antagonists, primary screen, luciferase luminescence, Sufu-KO-LIGHT cells, uHTS | Sufu-KO-LIGHT fibroblasts, Gli luciferase reporter luminescence | inhibition, % at 5 µM | 340,000 tested, 0.74% active | AID 588413, 2011;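 active = inhibition above about 55%, limit read from the data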
Beta apoptosis = inhibitors of cytokine-induced beta cell apoptosis, primary screen, luminescence; INS-1E cytokine-induced death, ATP luminescence, 48 h; percent of positive-control rescue, neutral wells zero; protection from apoptosis, % (test concentration not listed); 300,000 tested, 0.8% active; AID 435005, 2010;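 active = Every replicate reaches about 75%, or at least half do and their mean reaches it too, limit read from the data; inconclusive = At least half of replicates reach the limit but their mean does not; inactive = Under half of replicates reach the limit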;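 note: higher means more ATP so stronger rescue from cytokine killing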
697 NFkB inh = inhibitors of PMA/ionomycin-induced NF-kB reporter, 697 cells, primary screen, B-cell NF-kB inhibitor project, cell-based, luminescence, uHTS; 697 B-cell NF-kB luciferase reporter, 16 h; inhibition, % at 4 µM; 330,000 tested, 0.33% active; in the data active = inhibition above about 35%
Mdm2 MdmX PPI = inhibitors of human Mdm2-MdmX association, primary screen, cell-based, luminescence, split luciferase, SaOS-2, uHTS | inhibition, % at 8 µM | Protein Mdm4 (Homo sapiens) + E3 ubiquitin-protein ligase Mdm2 (Homo sapiens), … | SaOS-2 split-luciferase Mdm2/MdmX complementation | 330,000 tested, 3% active;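 active = inhibition of at least 50% at 8 µM in the primary screen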
Jurkat NFkB inh = inhibitors of induced NF-kB luciferase reporter, primary screen, TCR NF-kB activation inhibitor project, cell-based, luminescence, uHTS; Jurkat, PMA/ionomycin-induced NF-kB luciferase reporter; inhibition, % at 4 µM; 330,000 tested, 0.53% active; AID 435003, 2010; in the data active = inhibition above about 50%
Mdm2 MdmX conf = Mdm2-MdmX complex disruptors, retested hits, confirmation, luminescence, single concentration; shares compounds with Mdm2 MdmX PPI; Mdm2-MdmX binding, luminescent assay; inhibition, % at 8 µM; 10,000 tested, 55% active; AID 489028, 2010; in the data active = inhibition above about 40%
Full FLuc ctr = full-length luciferase signal inhibition, confirmation, counter-screen for Mdm2/MdmX interaction inhibitor project, cell-based, single concentration, SaOS-2. shares compounds with Mdm2 MdmX PPI. SaOS-2 full-length luciferase counterscreen, luminescence. inhibition, % at 8 µM. 6,200 tested, 77% active. AID 504607, 2011;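 active = mean inhibition at 8 µM reaching about 37%, which flags the compound as non-specific, limit read from the data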;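 note: p53-null SaOS-2 cells with luciferase driven by a doxycycline-inducible promoter; compound on cells about two nights before reading with doxycycline added after day one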
Large screens that a line does not name were inactive (follow-up assays come after a bar, where shown). An excerpt weighted towards active compounds, which were near 4% of everything screened.

CC(C)(C)c1ccc(CN2N=Nc3ccccc3S2(=O)=O)cc1	Mdm2 MdmX PPI 67 | Mdm2 MdmX conf 47 | Full FLuc ctr 59
O=S(=O)(c1ccccc1)c1ncc(C(F)(F)F)cc1Cl	Mdm2 MdmX PPI 61 (no result: Beta apoptosis) | Mdm2 MdmX conf inactive
CCCCc1ccc(C2C3=C(CC(C)(C)CC3=O)NC3=C2C(=O)c2ccccc23)cc1 (centres undefined)	Mdm2 MdmX PPI 55.1 | Mdm2 MdmX conf inactive
COC(=O)C1=C(C)N(Cc2ccccc2)C(=NCC(C)C)N[C@H]1c1cccc(F)c1	Mdm2 MdmX PPI 79 | Mdm2 MdmX conf 45 | Full FLuc ctr 45
O=C1OCC2=C1C(c1ccc3c(c1)OCO3)c1cc3c(cc1O2)OCO3 (centres undefined)	none (no result: Beta apoptosis, 697 NFkB inh, Mdm2 MdmX PPI, Jurkat NFkB inh)
C=CCNC(=O)c1ccc(Cn2c(=S)[nH]c3cc4c(cc3c2=O)OCO4)cc1	Mdm2 MdmX PPI 60 | Mdm2 MdmX conf inactive
N#C/C(=C\N1CCCCC1)S(=O)(=O)c1ccc(Cl)cc1	none
CCCCC(=NCCc1c(C)[nH]c2ccccc12)C1=C(O)CC(c2ccccc2)CC1=O (centres undefined)	Mdm2 MdmX PPI 57 | Mdm2 MdmX conf 45 | Full FLuc ctr 59
CCOc1ccccc1-n1c(SCC(=O)Nc2ccc(CC)cc2)nc2n[nH]c(C)c2c1=N	Mdm2 MdmX PPI 93 | Mdm2 MdmX conf inactive
CC1Cc2ccccc2N1C(=O)CSc1nc2c(c(=O)n(C)c(=O)n2C)n1Cc1ccc(F)cc1 (centres undefined)	Mdm2 MdmX PPI 72 | Mdm2 MdmX conf 47 | Full FLuc ctr 71
Cc1[nH]c(=O)[nH]c(=O)c1/C=C/C(=O)O	none
O=C(COc1ccc(F)cc1)NN1C(=O)CSC1=S	none
CN(Cc1ccccc1)C(=O)CN1C(=O)c2ccccc2S1(=O)=O	none
Cc1snc2sc(C(=O)c3ccc(Br)cc3)c(N)c12	none
CSc1nc(-c2ccc(Cl)cc2)nc(N)c1C#N	Mdm2 MdmX PPI 66.9 | Mdm2 MdmX conf 44.0 | Full FLuc ctr 73.0
COc1ccc2oc(C(=O)Nc3ccc(S(=O)(=O)N(C)C4CCN(C)CC4)cc3)c(C)c2c1	Mdm2 MdmX PPI 96 | Mdm2 MdmX conf 46 | Full FLuc ctr 47
O=C(/C=C/c1c(F)cccc1Cl)c1ccc(O)cc1	Mdm2 MdmX PPI 100 | Mdm2 MdmX conf 97 | Full FLuc ctr inactive
O=S(=O)(NC1CC(NS(=O)(=O)OCC(Cl)(Cl)Cl)C2CCCCC12)OCC(Cl)(Cl)Cl (centres undefined)	Mdm2 MdmX PPI 77 | Mdm2 MdmX conf 70 | Full FLuc ctr 59
O=C(CC(=O)N1CCOCC1)N1CCOCC1	none (no result: Beta apoptosis, 697 NFkB inh, Mdm2 MdmX PPI, Jurkat NFkB inh)
O=C(COC(=O)CNS(=O)(=O)c1ccc(Br)cc1Cl)Nc1ccc(N2CCOCC2)cc1	none
COC(=O)C1=C(C)N(Cc2ccccc2)C(=NCC(C)C)N[C@H]1c1cccc(C(F)(F)F)c1	Mdm2 MdmX PPI 99 | Mdm2 MdmX conf 51 | Full FLuc ctr inactive
NC1(C#Cc2ccc3oc(=O)c(-n4cc(-c5ccsc5)nn4)cc3c2)CCCCC1	Mdm2 MdmX PPI 94 | Mdm2 MdmX conf inactive
O=C(Nc1ccc2nc3ccccc3nc2c1)c1ccccc1	none (no result: 697 NFkB inh, Mdm2 MdmX PPI, Jurkat NFkB inh)
CCCCn1c(SCC(=O)N2c3ccccc3Sc3ccccc32)nc2c1c(=O)n(C)c(=O)n2C	Mdm2 MdmX PPI 59 | Mdm2 MdmX conf inactive
CC(Oc1ccccc1)C(=O)Nc1ccc(NC(=O)c2ccccc2)cc1 (centres undefined)	Mdm2 MdmX PPI 66.4 | Mdm2 MdmX conf inactive | Full FLuc ctr 52.1
CC(C)CCn1c(Sc2nc3ccccc3o2)nc2c1c(=O)[nH]c(=O)n2C	Mdm2 MdmX PPI 61 | Mdm2 MdmX conf 46 | Full FLuc ctr 41
CCOc1ccc(-c2nn(-c3ccccc3)cc2/C=C2\SC(N)=NC2=O)cc1C	Mdm2 MdmX PPI 67 | Mdm2 MdmX conf inactive
O=S(=O)(c1ccccc1)c1ncc(C(F)(F)F)cc1O	none
Cc1ccccc1[C@]1(C)ON(c2ccccc2C(F)(F)F)C1=O	Mdm2 MdmX PPI 80 (no result: Gli-Sufu antag) | Mdm2 MdmX conf 46 | Full FLuc ctr 59
O=C(CN1C(=O)C2CC=CCC2C1=O)Nc1ccc(OC(F)(F)F)cc1 (centres undefined)	none (no result: Beta apoptosis)
O=C(CCn1c(=O)oc2ccccc21)Nc1cccc([N+](=O)[O-])c1	none
COc1ccc(NC(C)C(=O)Nc2cc(C(F)(F)F)ccc2N2CCOCC2)c(OC)c1 (centres undefined)	Mdm2 MdmX PPI 57 | Mdm2 MdmX conf inactive
Cc1[nH]c2ccccc2c1C(C#N)(C#N)C1C(=O)c2ccccc2C1=O	Mdm2 MdmX PPI 61 | Mdm2 MdmX conf 43 | Full FLuc ctr inactive
Cc1nnsc1C(=O)N/N=C/c1ccc2ccccc2c1O	Gli-Sufu antag 86, Beta apoptosis 125, Mdm2 MdmX PPI 63 | Mdm2 MdmX conf 75 | Full FLuc ctr inactive
CC(=O)c1ccc(NS(=O)(=O)c2cc(-c3cnc(C4CC4)o3)ccc2C)cc1	none (no result: Beta apoptosis)
CCN(Cc1ccccc1)S(=O)(=O)c1ccc(C(=O)N(CCCN(C)C)c2nc3cc4c(cc3s2)OCCO4)cc1	Mdm2 MdmX PPI 78 (no result: Beta apoptosis) | Mdm2 MdmX conf inactive | Full FLuc ctr 77
CCOc1cc(C(=S)N2CCCC2)ccc1O	none
COc1cc(/C=C/C(=O)N2CCN(C(=O)/C=C/c3cc(OC)c(OC)c(OC)c3)CC2)cc(OC)c1OC	Mdm2 MdmX PPI 64 | Mdm2 MdmX conf inactive
COc1ccc(C(=O)NNC(=O)c2ccc3ccccc3c2)cc1	none (no result: Beta apoptosis, 697 NFkB inh, Mdm2 MdmX PPI, Jurkat NFkB inh)
CCCc1cnc(NCCNCC(O)COc2ccc(Cl)c(Cl)c2)nc1 (centres undefined)	Mdm2 MdmX PPI 56 | Mdm2 MdmX conf inactive
COc1ccc(C(=O)/C=C2/C(=O)Nc3ccccc32)cc1	none
CCN(CC)S(=O)(=O)c1ccc(/C=C/C(=O)NC2CCCCC2)cc1	none
CCc1ccc(NC(=O)C(=O)c2cn(CC(=O)N3CCCCC3)c3ccccc23)cc1	none
CC1CCN(C(=O)COC(=O)c2ccc3c(c2)C(=O)N(Cc2ccco2)C3=O)CC1	none (no result: Beta apoptosis)
